Wnt act = Wnt/beta-catenin pathway activators, primary screen, cell-based, plate reader, single point | Wnt/beta-catenin reporter cell assay, activator | activation, % at 9.35 µM | 1.2% of 300,000 active; in the data active = activation above about 30%, passing the limit was not always enough; inconclusive = no clear call, values can overlap the other calls
esBAF inh = Bmi1 luciferase reporter increase in mESCs, primary screen, esBAF inhibitor project, mouse ES cells, Bmi1 luciferase knock-in, single point; 24 h; 100% = twice the neutral-well signal; reporter increase, % at 12.5 µM; 2% of 350,000 active; AID 602393, 2012; in the data active = activation above about 40%; inconclusive = no clear call, values can overlap the other calls;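 also: a rise in the Bmi1 reporter signal indicates esBAF inhibition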
hgDAF12 agonist = H. glycines DAF-12 receptor agonists, primary screen, cell-based, luminescence, HEK293, GAL4 fusion, UAS-luciferase; Nuclear hormone receptor DAF-12 (Heterodera glycines), GAL4 fusion; HEK293 GAL4-hgDAF12 UAS-luciferase reporter, agonist luminescence; normalized to butyrate control; activation, % at 6.8 µM; 1.8% of 370,000 active; AID 687014, 2013;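 active = activation above a cutoff set at the mean of all screened compounds plus 3 SD, cut at about 10% in these data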
hcDAF-12 act = H. contortus DAF-12 nuclear receptor activators, primary screen, cell-based, luminescence, HEK293, lit1-tk-luc reporter; AID 652067, 2013; 1.4% of 370,000 active; activation, % at 6.8 µM; HEK293 hcDAF-12 lit1-tk-luc reporter; 0% DMSO, 100% Δ7-dafachronic acid;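 active = activation above the mean of all tested compounds plus 3 SD, cut at about 5.5% in these data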
ssDAF-12 act = S. stercoralis DAF-12 nuclear receptor activators, primary screen, cell-based, luminescence, HEK293, GRIP1 co-expression, lit1-tk-luc; Nuclear hormone receptor DAF-12 (Strongyloides stercoralis); HEK293 ssDAF-12/GRIP1 lit1-tk-luc reporter; % of 3 µM dafachronic acid response; activation, % at 6.8 µM; 1% of 370,000 active;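 active = activation above the mean over all tested compounds plus 3 SD, cut at about 0.9% in these data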
DAX1 StAR inh = DAX1 (NR0B1) inhibitors on StAR promoter, primary screen, cell-based, luminescence, SF-1 (NR5A1), full-length DAX-1; HEK293T StAR-luciferase reporter, SF-1/DAX-1 repression relief; inhibition, % at 6.8 µM; 1.1% of 370,000 active; AID 652010, 2013;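 active = inhibition above the mean over all tested compounds plus 3 SD, cut at about 3.6% in these data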;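 also: higher inhibition means more luminescence from relief of DAX-1 repression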
LXRb hcDAF ctr = LXR agonists, Gal4 luciferase reporter, confirmation, counter-screen for hcDAF-12 agonist project, cell-based, luminescence, HEK293, H. contortus campaign; shares compounds with hcDAF-12 act; HEK293 Gal4-LXR tk-luc reporter, 24 h; normalized: DMSO 0%, positive control 100%; activation, % at 6.8 µM; 3,400 tested, under 10 active; AID 743027, 2013;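 active = mean percent activation of the reporter above a cutoff set as the average over tested compounds plus their standard deviation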
Target sequence (P55055 whole entry, looked up, the tested form may be a part): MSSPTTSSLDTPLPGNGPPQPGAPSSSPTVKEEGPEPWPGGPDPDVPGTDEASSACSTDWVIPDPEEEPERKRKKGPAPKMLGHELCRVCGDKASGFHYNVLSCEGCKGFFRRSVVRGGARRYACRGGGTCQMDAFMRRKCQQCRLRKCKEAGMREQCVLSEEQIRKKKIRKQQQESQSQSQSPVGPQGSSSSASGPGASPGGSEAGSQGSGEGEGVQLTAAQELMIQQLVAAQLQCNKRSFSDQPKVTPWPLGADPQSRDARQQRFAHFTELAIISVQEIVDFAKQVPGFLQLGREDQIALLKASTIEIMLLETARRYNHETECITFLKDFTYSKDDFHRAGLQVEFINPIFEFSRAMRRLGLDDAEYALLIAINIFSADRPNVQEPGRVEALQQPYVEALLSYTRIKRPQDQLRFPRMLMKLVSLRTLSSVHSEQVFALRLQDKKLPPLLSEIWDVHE
hcDAF12 ag = H. contortus DAF-12 receptor agonists, confirmation, cell-based, luminescence, HEK293, lit1-tk-luc, triplicate | shares compounds with hcDAF-12 act | HEK293 hcDAF-12 lit1-tk-luc reporter; % of Δ7-dafachronic acid response | activation, % at 6.8 µM | 61% of 3,400 active | AID 743032, 2013;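 active = mean activation across triplicate tests above the threshold derived from the earlier primary screen, cut at about 5.5% in these data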
A number is an active result; i = inactive; ? = inconclusive; nt = not tested or not shown. Most compounds without a hit are left out; they make up all but 4.2% or so of the library.

SMILES	Wnt act	esBAF inh	hgDAF12 agonist	hcDAF-12 act	ssDAF-12 act	DAX1 StAR inh	LXRb hcDAF ctr	hcDAF12 ag
COc1ccc(Nc2nnc(SCC(=O)c3cc4ccccc4o3)s2)cc1	i	nt	i	10	2.0	i	i	i
O=C1C(=C(O)c2ccccc2)C(=O)c2ccccc21	i	i	i	7.0	2.1	i	i	i
Cc1noc(C)c1S(=O)(=O)Nc1cccc2c1O[C@@H](CN(C)CC1CC1)[C@@H](C)CN([C@@H](C)CO)C2=O	nt	i	nt	nt	nt	nt	nt	nt
O=C(NCCN1CCC(n2c(=O)[nH]c3ccccc32)CC1)c1cccc(F)c1	i	nt	i	i	i	i	nt	nt
CCn1c(C(C)NC(=O)c2cccs2)nc2ccccc21 (stereo unspecified)	i	i	i	i	i	i	nt	nt
CNC(=O)C[C@@H]1CC[C@@H]2[C@@H](COc3ccc(NC(=O)Nc4cccc(Cl)c4)cc3C(=O)N2C)O1	nt	i	nt	nt	nt	nt	nt	nt
CC(C)C#Cc1ccc2c(c1)O[C@H](CN(C)C(=O)NC(C)C)[C@@H](C)CN([C@@H](C)CO)S2(=O)=O	nt	i	nt	nt	nt	nt	nt	nt
COc1ccc(/C=C2\CCc3ccccc3C2=O)cc1O	i	i	i	8.5	i	i	i	6.9
CC(C)(C)CN1CCN(CC#Cc2ccccc2)CC1CCO (stereo unspecified)	i	i	i	7.5	i	i	i	i
Cc1ccc(CNc2nc3ccccc3s2)s1	i	i	i	10	1.0	4.0	i	12
Cc1ccc(Nc2nc(-c3cccnc3)cs2)cc1C	?	i	19	20	3.8	i	i	19
C/C=C/c1ccc2c(c1)O[C@@H](CN(C)Cc1ccc(C(=O)O)cc1)[C@H](C)CN([C@H](C)CO)S2(=O)=O	nt	i	nt	nt	nt	nt	nt	nt
Cc1nc2ccccc2nc1SCC(=O)c1ccccc1	i	nt	i	6.7	i	i	i	i
Cc1noc(C)c1NC(=O)Nc1ccc2c(c1)C(=O)N([C@H](C)CO)C[C@H](C)[C@H](CN(C)S(=O)(=O)c1ccc(F)cc1)OCCCC[C@H](C)O2	nt	i	nt	nt	nt	nt	nt	nt
C[C@@H]1CN([C@@H](C)CO)C(=O)Cc2cc(NS(=O)(=O)c3cn(C)cn3)ccc2O[C@@H]1CN(C)C(=O)Nc1cccc2ccccc12	nt	i	nt	nt	nt	nt	nt	nt
CN(C)C(=O)[C@H]1[C@H](CO)[C@H]2Cn3c(ccc(-c4ccncc4)c3=O)[C@H]2N1Cc1ccccc1	nt	i	nt	nt	nt	nt	nt	nt
O=C(C[C@H]1C[C@H](C(=O)N2CCOCC2)[C@@]2(CCC3CCCC3)c3[nH]c4cc(-c5ccco5)ccc4c3CCN2C1=O)NCCC1=CCCCC1	nt	i	nt	nt	nt	nt	nt	nt
COc1cccc(-c2cc(C(=O)Nc3cccnc3Cl)no2)c1	i	i	i	i	i	i	nt	nt
O=C(CSc1ccc2ccccc2n1)c1ccccc1	i	i	i	9.3	1.4	i	i	8.2
C[C@@H]1CN([C@H](C)CO)C(=O)c2cccc(NC(=O)C3CCCCC3)c2O[C@@H]1CN(C)CC1CC1	nt	i	nt	nt	nt	nt	nt	nt
COc1ccccc1-c1nnc(SCC(=O)N2CCCC2)o1	i	i	i	6.7	1.4	i	i	9.1
O=C(COC(=O)c1c2c(nc3ccccc13)/C(=C\c1ccco1)CC2)NC1CCCC1	i	i	i	i	i	i	nt	nt
Cn1nc(-c2ccccc2)c2nc3ccccc3nc21	nt	i	i	6.8	i	i	i	6.1
C[C@@H]1CN([C@@H](C)CO)C(=O)c2cccc(NC(=O)Nc3ccc(C(F)(F)F)cc3)c2O[C@@H]1CN(C)S(=O)(=O)c1ccc(Cl)cc1	nt	i	nt	nt	nt	nt	nt	nt
Nc1nc(-c2ccc(Cl)cc2)nc(-c2ccc(Cl)cc2)n1	i	i	i	i	i	i	nt	nt
SMILES	Wnt act	esBAF inh	hgDAF12 agonist	hcDAF-12 act	ssDAF-12 act	DAX1 StAR inh	LXRb hcDAF ctr	hcDAF12 ag
Cc1cc2nn(-c3ccc(Cl)cc3)nc2cc1N	33	nt	i	9.7	1.0	i	i	13
Cc1ccc2nc(-c3ccc(N)cc3)sc2c1	i	nt	i	11	1.6	4.2	i	13
O=C1C(C=NCc2ccco2)=C(O)c2ccccc21	nt	i	15	13	1.4	i	i	12
Cc1ccc(NC(=O)Nc2cccc(C)n2)cc1	40	i	i	14	1.4	i	i	12
CC(=O)C1CCCN(C(=O)c2ccc3oc(CCc4ccccc4)nc3c2)C1 (stereo unspecified)	i	?	i	7.0	i	3.9	i	i
O=C1c2ccccc2CCC12N=NCC2c1ccc(Cl)cc1 (stereo unspecified)	nt	i	i	7.4	i	i	i	i
Cc1cc(C(=O)Nc2cccc3c2O[C@@H](CN(C)S(=O)(=O)c2ccc(Cl)cc2)[C@H](C)CN([C@@H](C)CO)C3=O)n(C)n1	nt	i	nt	nt	nt	nt	nt	nt
C[C@@H]1CCCCO[C@H](CN(C)S(=O)(=O)c2cccs2)[C@H](C)CN([C@H](C)CO)C(=O)c2cc(NC(=O)Nc3ccc(F)cc3)ccc2O1	nt	i	nt	nt	nt	nt	nt	nt
COC(=O)c1ccccc1NC(=O)COc1ccc2c(c1)OCO2	i	i	i	i	i	i	nt	nt
CCc1c(C(=O)NCCc2cccc(C)c2)[nH]c(C)c1C(C)=O	i	i	i	i	i	i	nt	nt
Clc1cccc(Nc2nc(-c3cccnc3)cs2)c1	i	78	11	8.9	1.8	i	i	11
O=c1oc2ccccc2cc1-c1nc2ccccc2o1	35	i	i	8.8	1.0	i	i	6.3
Fc1ccc(-n2nnc(-c3cnc4ccccc4c3)n2)cc1	i	i	11	9.6	i	i	i	i
CN1C(=O)c2cc(NC(=O)c3cnccn3)ccc2OC[C@@H]2O[C@H](CC(=O)O)CC[C@H]21	nt	i	nt	nt	nt	nt	nt	nt
CCOc1ccc2nc(SCc3ccc(F)cc3)sc2c1	nt	nt	i	i	i	i	nt	nt
COc1ccc(C(=O)C[n+]2ccc3ccccc3c2C)cc1	i	nt	i	12.6	1.8	i	i	14.2
Fc1cccc(Cl)c1/C=N/Nc1ccccn1	i	56	i	7.0	i	i	i	10.0
Cc1[nH]c2ccccc2c1C1=NNC(=Nc2ccc(F)cc2)SC1	i	nt	i	7.1	i	i	i	i
CCOc1ccccc1/C=C/c1cc(C(=O)O)c2ccccc2n1	i	nt	i	i	i	i	nt	nt
CC(=O)Nc1cc(NC(C)=O)cc(-c2nc3ccccc3[nH]2)c1	i	i	i	i	i	i	nt	nt
